From PubChem BioAssay
Sampled rows, rich in hits. Any-hit rate of the full collection: about 3.8%.
Nrf2 block – Nrf2 qHTS screen for inhibitors | actives 2.1% (n = 360,000) | Potency, µM (titrated, usually from 46 µM), inactives show top-dose activity change, negative = inhibition, most hits filed as inhibitors | A549 ARE-Fluc reporter, luciferase luminescence, 18-24 h; note: % is set by controls: 0 for no effect and ±100 for the full control effect; nearly all actives have a fitted effect of over 60% in size
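A549 ARE_Fluc cells, 5000/well, 5% FBS OPTI-MEM; compounds in dose-response, 18-24 h at 37 °C/5% CO2; CellTiter-Fluor viability read (Ex 405/Em 525), then BugLite luciferase luminescence = Nrf2 activity.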
ATXN viability – Viability Counterscreen for Primary qHTS for Inhibitors of ATXN expression; S2 cells (HEK-293 line with an ATXN2-luciferase reporter) viability, CellTiter-Fluor protease fluorescence, 24 h; Potency, µM (highest dose often 56.7 µM), actives largely listed as cytotoxic; actives 0.49% (n = 400,000); note: nearly all actives have a fitted effect of over 40% in size
TGFb SMAD3 inh – qHTS for Inhibitors of TGF-b | HepG2 CAGA-GFP TGF-b/SMAD3 reporter, GFP fluorescence, 18 h; TGF-beta stimulated, 500 pg/mL final | Potency, µM (series often up to 46.1 µM), for the others: at the highest dose activity, negative = inhibition, usual class: inhibitors | actives 1.2% (n = 410,000) | AID 588855, 2011; note: % is set by controls: 0 for no effect and ±100 for the full control effect; nearly all actives have a fitted effect of over 65% in size
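HEPG2 CAGA-GFP cells (1000/well, DMEM with 1% FBS) were pre-incubated 2 h at 37 degrees C, given compound by pin tool, then stimulated with TGF-beta at 500 pg/mL final for 18 h before per-cell GFP fluorescence imaging.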
A549 tox – Nrf2 qHTS screen for inhibitors: counterscreen for cytotoxicity; actives 0.16% (n = 390,000); AID 504648, 2011; Potency, µM (series often up to 46 µM), inactives show at the highest dose activity change, negative = cytotoxicity, actives largely listed as inhibitors; A549 ARE-Fluc cells, CellTiter-Fluor viability, 18-24 h; note: % is set by controls: 0 for no effect and ±100 for the full control effect
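A549 ARE-Fluc cells in 5% FBS OPTI-MEM, 5000 cells/well, rested 2 h then exposed to compounds in concentration-response for 18-24 h at 37 °C. Viability by CellTiter-Fluor fluorescence (Ex 405/Em 525) after 30 min; luciferase luminescence (BugLite, 15 min, RT) read afterwards.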
ATXN2 expr inh – Primary qHTS for Inhibitors of ATXN expression; HEK-293 ATXN2-luciferase reporter, luminescence, 24 h; Potency, µM (highest dose often 57 µM), inactives show top-dose activity change, negative = inhibition, actives largely listed as inhibitors; actives 0.72% (n = 360,000); AID 1745845, 2022; note: % is set by controls: 0 for no effect and ±100 for the full control effect; nearly all actives have a fitted effect of over 55% in size
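qHTS (up to 57 uM final) was run with 24 h compound exposure of reporter cells at 37 °C. Each well was multiplexed: SteadyGlo luminescence measured ATXN2-luciferase expression after a fluorogenic Gly-Phe-AFC viability readout (25 uM final).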
HepG2 viability – qHTS for Inhibitors of TGF-b: Cytotox Counterscreen; HepG2 CAGA-GFP viability, ATP luminescence, 18 h; Potency, µM (highest dose often 46.1 µM), inactives show at the top dose activity change, negative = cytotoxicity, usual class: cytotoxic; actives 0.76% (n = 410,000); AID 588856, 2011
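HepG2 CAGA-GFP cells (1000/well, DMEM with 1% FBS) received compound, then TGF-beta at 500 pg/mL final, and were incubated 18 hours at 37 degrees C. Viability was read by CellTiter-Glo luminescence. Media-only wells were set as complete cell-killing and DMSO as no toxicity.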
* = called active by the depositor; i = inactive; u = inconclusive; x = no result shown. Calls come from the whole dose curve; as a rule, active = well fitted curve in the direction sought with a large enough effect; inconclusive = small, poorly fitted or top-dose-only effect, or another doubt; inactive = no such curve, though single readings can be large; an effect the other way counts as inactive or inconclusive. Potency is the fitted concentration of half-maximal effect.

SMILES	Nrf2 block	ATXN viability	TGFb SMAD3 inh	A549 tox	ATXN2 expr inh	HepG2 viability
CCOc1ccccc1C(=O)NC1CC2CCCC(C1)N2Cc1nnnn1Cc1ccco1 (stereo unspecified)	-18.3%	i	-13.6%	-11.5%	-22.0%	-24.9%
COc1ccc(S(=O)(=O)NCc2nc3nc(C)cc(C)n3n2)cc1OC	18.9%	i	7.7%	-4.1%	-15.7%	0.2%
CC(C)OCCCn1c(SCC(=O)Nc2ccccc2C(F)(F)F)nc2nccnc2c1=O	10.7%	i	13.3%	-1.2%	6.2%	2.51µM*
c1nc(CCO[C@H]2CCCCO2)cc2cc3c(cc12)OCO3	u	i	10.1%	-5.0%	11.2µM*	-15.5%
CCCN1CCN(C(=O)Cn2nc(C)n3c(cc4sccc43)c2=O)CC1	4.9%	i	3.6%	12.7%	9.1%	0.3%
COc1ccc(-c2cc(C(F)(F)F)n3nc(C(=O)N4CCCCC4)cc3n2)cc1OC	25.9µM*	i	-8.1%	-19.4%	0.0%	-3.2%
Cc1cccc(C)c1NC(=S)NCCSc1ccc(Cl)cc1	25.9µM*	i	u	u	-12.1%	-10.6%
COc1ccc(-c2nc(-c3ccccn3)no2)cc1	u	i	-1.1%	-2.6%	u	3.55µM*
CCS(=O)(=O)c1nc(S(=O)(=O)c2ccc(Cl)cc2)c(N2CCC(O)CC2)s1	-20.4%	i	-15.4%	-11.2%	8.7%	-0.8%
COc1ccc(NC(=S)N=Nc2c(O)[nH]c3ccccc23)cc1	9.2µM*	u	6.31µM*	u	x	-22.0%
Cc1ccc(S(=O)(=O)NCC(=O)OC(C)C(=O)NC2CCCCC2C)cc1C (stereo unspecified)	13.2%	i	u	-4.6%	-5.5%	-7.9%
Cc1ccc(C2=NC(C(F)(F)F)(C(F)(F)F)c3c(n(-c4ccc(F)cc4)c(=O)[nH]c3=O)N2)cc1	20.6µM*	i	u	-13.0%	-12.3%	-15.2%
Cc1ccc2[nH]c3c(NCc4ccco4)ncnc3c2c1	u	i	u	0.8%	-15.6%	-25.8%
CC(=O)CC1OC(=O)C(Br)=C1NCc1ccccc1 (stereo unspecified)	-8.8%	x	10µM*	-14.5%	u	7.94µM*
CCOC(=O)/C(=C\c1ccccc1)C(=O)c1cc(C(C)=O)c(Nc2ccccc2)s1	u	20µM*	-9.5%	u	11.2µM*	3.16µM*
COc1ccc(/C=N/NC(=O)c2cccc([N+](=O)[O-])c2)c2ccccc12	u	u	-6.3%	u	17.8µM*	-17.9%
Cn1nnnc1Sc1ncnc2scc(-c3cccc(C#N)c3)c12	16.4µM*	x	x	u	x	x
CCC(NC(=O)c1ccncc1)c1ccccc1 (stereo unspecified)	10.1%	i	11.8%	8.6%	-1.7%	5.9%
COCCNc1nc(NCc2ccccc2OC)c2sccc2n1	x	u	1.0%	x	u	-25.5%
Cc1ccc(S(=O)(=O)Nc2ccc(-c3nc4ccc(C)cc4s3)cc2)cc1	27.0%	i	u	2.9%	4.8%	10µM*
CC(C)C[C@H](NC(=O)c1nc[nH]c1C(=O)N1CCC(C)CC1)C(=O)OC(C)(C)C	0.0%	i	-1.3%	0.5%	3.3%	-14.2%
COc1ccc(C(C#N)=C2C=CC(=NO)C=C2)cc1	-3.5%	u	u	-10.4%	56.3%	i
Cc1nc(SCC(=O)Nc2cccnc2Cl)nc(C)c1C	9.9%	i	-1.8%	3.1%	-32.6%	-28.8%
CSc1ccc(C(=O)C2CCCN(C(=O)c3nn(C)c(=O)c4ccccc34)C2)cc1 (stereo unspecified)	18.4µM*	i	u	-18.4%	0.0%	-17.7%
